The source made the active and inactive calls. The rule behind the calls is not given here. Where a SMILES comes first, the peptide text is derived from it. The star is where a group is joined. Boc = CC(C)(C)OC(=O)*
These molecules were tested on Botulinum neurotoxin type F light chain protease (Clostridium botulinum) (assay: Clostridium botulinum type F light chain protease inhibitors, microsphere substrate cleavage, validation (AID 588459)). Conditions: multiplex microsphere protease substrate cleavage assay, flow cytometry; at 10 µM; hits give high values.

| SMILES | inhibition |
| --- | --- |
| COCC1CCCN(Cc2cn[nH]c2-c2cc3ccccc3o2)C1 (configuration not stated) | -0.1% (inactive) |
| CC(C)(C)OC(=O)N1CCCC1C(=O)NC(Cc1ccccc1)C(=O)O (stereo not drawn) (Boc-Pro-Phe-OH; configuration not given here) | -2.1% (inactive) |
| CCC12CN3CC(CC)(CN(C1)C31C(=O)N(C)c3ccc(C)cc31)C2=O (configuration not stated) | -1.6% (inactive) |
| Cc1ccccc1-c1nn(-c2ccc(F)cc2F)cc1CNCCN(C)C | -1.9% (inactive) |
| COc1ccccc1NC(=O)Cn1c(C)cc(=O)c2cccc(OC)c21 | -1.1% (inactive) |
| COc1ccc(S(=O)(=O)NC(Cc2cnc[nH]2)C(=O)O)cc1 (configuration not stated) | 2.4% (inactive) |
| C#CCN1C(=O)C(O)(c2c(C)[nH]c3ccccc23)c2ccccc21 (configuration not stated) | 0.4% (inactive) |
| CC(=O)C1=C(NC(=O)c2ccc(C(F)(F)F)cc2)C[C@@H]2[C@H]1C2(C)C | 2% (inactive) |
| O=C(c1ccc(-c2ccccc2)c(F)c1)C1CCCN(C(=O)c2cncs2)C1 (configuration not stated) | 0.6% (inactive) |
| Cc1ccc(S(=O)(=O)Oc2ccccc2/C=N/N=C(N)N)cc1 | 0.8% (inactive) |
| COc1ccccc1NC(=O)C12CCC(C)(C(=O)C1)C2(C)C (configuration not stated) | -1% (inactive) |
| Cc1c(OC(=O)CNC(=O)OC(C)(C)C)ccc2c3c(c(=O)oc12)CCC3 | -2.7% (inactive) |
| Cc1nc(NCc2ccco2)c(C#N)c2c1COC(C)(C)C2 | 1% (inactive) |
| CC1(C)[C@@H](O)CC[C@]2(C)[C@H]3C(=O)C=C4[C@@H]5C[C@@](C)(C(=O)O)CC[C@]5(C)CC[C@@]4(C)[C@]3(C)CC[C@@H]12 | 4.4% (inactive) |
| NS(=O)(=O)c1cc(C2(O)NC(=O)c3ccccc32)ccc1Cl (configuration not stated) | -0.2% (inactive) |
| C=C(C)COc1ccc(-c2n[nH]c(C)c2-c2ccc(OC)cc2)c(O)c1 | -1.3% (inactive) |
| Cn1c2ccc(CC(=O)O)cc2c2cc(CC(=O)O)ccc21 | 2.2% (inactive) |
| O=C(CCSc1ccccc1)N1CCCC1 | 1.2% (inactive) |
| CS(=O)(=O)Oc1ccc2c(c1)O/C(=C\C=C\c1ccccc1)C2=O | 26.9% (inactive) |
| CCOc1cc2c(cc1OCC)C(c1ccccc1)N(c1ccc(C(=O)O)cc1)C(=O)C2 (configuration not stated) | -1.8% (inactive) |
| O=C(NNC(=O)c1cccs1)c1ccco1 | 1.9% (inactive) |
| CC(=O)C1=C(O)C(=O)N(CC(=O)O)C1c1ccccc1Cl (configuration not stated) | -1.5% (inactive) |

— PubChem BioAssay
